Laboratory results from ChEMBL document CHEMBL3988442, “University of Dundee, Small-Polar-MMV Screening Library” (2021).

Assays:
[1] = biological target: T1, Aspartate--tRNA(Asp/Asn) ligase (Mycobacterium tuberculosis (strain ATCC 25618 / H37Rv)) (UniProt P9WFW3); assay: Assay for Asp RNA synthetase-1 from Mycobacterium tuberculosis; format: functional; design: scale not given: direction of the effect not stated beside the values; conditions: 30 µM; further: in the data most compounds retested in dose-response had high values
T1 sequence (whole entry): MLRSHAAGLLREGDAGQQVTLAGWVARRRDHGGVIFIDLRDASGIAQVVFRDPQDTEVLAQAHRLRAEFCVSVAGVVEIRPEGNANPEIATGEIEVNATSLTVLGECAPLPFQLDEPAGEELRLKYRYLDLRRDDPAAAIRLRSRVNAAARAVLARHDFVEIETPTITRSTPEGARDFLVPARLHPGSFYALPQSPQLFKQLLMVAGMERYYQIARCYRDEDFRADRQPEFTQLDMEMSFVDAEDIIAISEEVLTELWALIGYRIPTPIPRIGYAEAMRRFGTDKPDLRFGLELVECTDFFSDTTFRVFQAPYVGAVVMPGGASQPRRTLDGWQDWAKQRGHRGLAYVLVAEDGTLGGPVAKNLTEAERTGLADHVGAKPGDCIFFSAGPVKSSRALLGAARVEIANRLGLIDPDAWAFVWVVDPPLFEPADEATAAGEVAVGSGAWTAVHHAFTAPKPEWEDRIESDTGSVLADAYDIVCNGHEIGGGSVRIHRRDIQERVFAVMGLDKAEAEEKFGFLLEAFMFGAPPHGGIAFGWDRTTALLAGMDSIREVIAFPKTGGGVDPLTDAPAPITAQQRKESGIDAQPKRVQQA

[2] = biological target: Shiga toxin 2 (Escherichia coli O157:H7) (UniProt P09385+P09386); assay: E. coli 0.157:H7 Shiga Toxin SOP - stx2 screening assay; format: functional; design: scale not given: direction of the effect not stated beside the values; conditions: 30 µM

Structure (SMILES)	Percent Effect [1] [%]	Percent Effect [2] [%]
Cc1cccc(CNC(CN2CCN(C)CC2)c2ccccc2)c1 (configuration not stated)	3.03	-5.1
CN1CCOC(CNCc2nc(-c3ccccc3)cs2)C1 (configuration not stated)	-7.57	-26
Cc1nccn1Cc1nnc(C2CCCN(Cc3cccnc3)C2)n1C (configuration not stated)	-2.79	4.73
Cc1cccc(CS(=O)(=O)NCC(O)Cc2ccccc2)c1 (configuration not stated)	-8.39	0.958
CCc1nccn1C1CCCN(C(=O)Cc2ccc(OC)c(F)c2)C1 (configuration not stated)	-7.86	4.47
CN(C)Cc1nnc(C2CCN(c3nccc(N)n3)CC2)n1C1CC1	2.12	-41.2
CN1CCC(CCNC(=O)c2ccc(N(C)S(C)(=O)=O)cc2Cl)CC1	1.1	-50.8
O=C(c1ccoc1)N1CC[C@@H]2[C@H]1CCC(=O)N2c1ccccc1	1.49	1.4
CCc1noc(C(C)N2CCC(NC(=O)c3ccc(C)s3)CC2)n1 (configuration not stated)	5.23	-30.1
Cc1noc(C)c1CN1CCN(Cc2nccn2C)CC1	-5.33	-1.2
CCc1nccn1C1CCCN(C(=O)c2cn3c(C)cccc3n2)C1 (configuration not stated)	-4.04	4.17
CSCCCN1CC[C@@H](NC(=O)c2cnccn2)[C@H](O)C1	-0.39	2.82
CC(C)Cc1noc(CN2CCN(C(=O)c3ccco3)CC2)n1	-0.114	-20
Cc1ccc(N2CC3(COCCN(Cc4nccs4)C3)OCC2=O)s1 (configuration not stated)	7.04	-13.5
Cc1ccsc1CNc1cc(N2CCCC2CO)ncn1 (configuration not stated)	3.04	-22.2
CC(C)n1cc(CN2CCCN(C(=O)c3ccc[nH]3)CC2)cn1	-3.14	-5.02
CCOCCOc1ccccc1C(=O)N1CCCC(c2ncc[nH]2)C1 (configuration not stated)	7.07	-32.6
CC(C)N1CCC(Cc2cc(-c3ccccc3C(=O)O)ncn2)CC1	-0.134	8.23
CCS(=O)(=O)N(C)CC(=O)Nc1ccc(Br)cn1	-2.34	-12.9
CN(C)CCN1CCO[C@@H]2CN(C(=O)c3cccs3)CC[C@@H]2C1	0.229	4.93
Cc1csc(CNC(=O)N(C)Cc2cnn(C)c2)n1	1.54	-1.35
Cn1cc(CCC(=O)N2C[C@H]3CC[C@@H]2CN(Cc2ccccc2)C3)cn1	2.92	-3.02
Cc1ccc(CNC2CCN(CCc3ccncc3)CC2)s1	-2.55	-53.8
Cc1[nH]/c(=N\C(=O)c2csc(NC3CC3)n2)sc1C	-4.09	7.35
Cc1ccc(CN(Cc2cccnc2)C2CC(C)(C)NC(C)(C)C2)s1	3.32	13.4
CSCc1cccc(S(=O)(=O)NCCCO)c1	13.1	-26.7

Structure (SMILES)	Percent Effect [1] [%]	Percent Effect [2] [%]
CS(=O)(=O)Cc1ccc(CNC(=O)c2cccnc2O)cc1	-6.68	-14.2
CCNS(=O)(=O)c1ccc(C)c(C(=O)N(C)Cc2ccco2)c1	2.92	0.315
CCN(Cc1ccccc1)C(=O)CN1CCCC(Cn2cncn2)C1 (configuration not stated)	2.11	3.34
CCN(Cc1ccc2c(c1)OCCO2)C(=O)NCc1cc[nH]n1	3.66	27.9
Cc1nc(CN2CCCC(N(C)CCc3ccncc3)C2)no1 (configuration not stated)	0.35	22.9
CC(C)(CNC(=O)CCOc1cccc(F)c1)C(N)=O	-0.256	29.6
CN1CCC(Cc2cc(Nc3ncccn3)ncn2)CC1	7.7	7.59
COCCc1noc(CN2CCCC2Cn2cc(C)cn2)n1 (configuration not stated)	-2.48	-2.29
COCCN(C)CCN1CC2(CCN(C3CCCOC3)CC2)OC1=O (configuration not stated)	3.6	-60.6
COCC1CN(CC2CC2)Cc2nn(C)cc21 (configuration not stated)	12.6	-5.39
Cc1nc(C)n(CC2CN(CC(=O)Nc3nccs3)CCO2)n1 (configuration not stated)	-3.2	0.609
CC(C)CCOCCNC(=O)Nc1cc(C(F)(F)F)c[nH]c1=O	1.4	5.72
Cc1nn(C)c(C)c1C1CCCN1CC(=O)NC(C1CC1)C1CC1 (configuration not stated)	-3.8	-0.393
O=C1NCC2(CCCN(Cc3ccc(Cl)s3)C2)Oc2ccccc21 (configuration not stated)	-6.49	-53.7
COc1c(C2CCCN2C(=O)c2cc(Cl)c[nH]2)c(C)nn1C (configuration not stated)	0.802	-13
CCC1CN(CCNC(C)=O)CCN1CCOC (configuration not stated)	15	16.5
O=C(c1ncccn1)N1C[C@H]2CCC[C@@]2(COCc2ccncc2)C1	-2.08	-24.5
O=C(CN1CCCC1Cn1cncn1)Nc1cccnc1 (configuration not stated)	1.28	9.88
Cc1nsc(NC(=O)N2CCN(Cc3ccc(F)cc3)C(=O)C2)n1	2.26	-7.74
CC(C)c1noc(C(C)N2CCN(Cc3ccccc3C#N)CC2)n1 (configuration not stated)	-1.01	12.5
COCCN1C(=O)CO[C@H]2CN(Cc3c[nH]nc3-c3ccccc3)C[C@@H]21	-1.03	7.69
CNc1oc(-c2ccc(OC)c(S(=O)(=O)N3CCCCC3)c2)nc1C#N	-1.39	-28.4
CC(C)CNC(=O)[C@H]1CCS(=O)(=O)[C@@H]2CN(Cc3ccc(Cl)cc3)C[C@H]12	-0.0704	-5.7
COC(=O)C(c1cc(F)ccc1F)N(C)C(=O)c1ccnc(C)n1 (configuration not stated)	-0.393	-2.56
Cc1nnc2n1CCN(C(=O)c1cc(C)n(-c3ccccn3)c1C)C2	4.19	32.2
